# Rows were chosen to be rich in hits. Some 13% of all compounds tested hit in one or more screens of this group.
# HCMV antiviral: inhibitors of human cytomegalovirus. HFF cells, HCMV-luciferase reporter, 72 h; active compounds read low. activity change, negative = inhibition, % at 57.5 µM. hit rate 4.5% among 410,000; in the data active means activity change below about -60%; inconclusive means no clear call, values can overlap the other calls; inactive means above about -39%
#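 Cell-based, HFFs, 1000 cells/well, 16 h 37C; cpds in DMSO + HCMV-luc, MOI 1 PFU/cell; 72 h 37C; OneGlo luminescence after 5 min RT; norm. to buffer vs Salinomycin 10uM.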
# HCV inh: inhibitors of hepatitis C virus infection; Huh7.5.1 HCVcc-Cre infection, luciferase reporter, 44 h; Potency, µM (highest dose often 41.8 µM), for the others: top-dose activity change, negative = inhibition, hits mostly inhibitors; hit rate 3.4% among 340,000; AID 651820; further: potency means the concentration at half of the fitted maximal effect
#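 Seed cells (1,000/well) for 4 h; treat with compound and infect with HCVcc-Cre, moi about 0.5. Incubate 44 h, then detect luciferase activity.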
# Pf growth 48h: P. falciparum growth inhibition at 48 hours (one generation); P. falciparum luciferase growth in erythrocytes, 48 h; Potency, µM (titrated, usually from 28.7 µM), without a hit: top-dose activity change, negative = inhibition, most hits filed as inhibitors; hit rate 5.9% among 310,000; further: potency means the concentration at half of the fitted maximal effect
#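 In quantitative HTS format, infected erythrocytes bearing luciferase-reporter parasites were treated for a single generation at 37 C. Luminescence after adding detection reagent served as the growth measure.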
# Pf growth 96h: P. falciparum growth inhibition at 96 hour, primary screen for plastid delayed-death inhibitors; hit rate 6.9% among 320,000; Potency, µM (series often up to 28.7 µM), inactives show at the highest dose activity change, negative = inhibition, actives largely listed as inhibitors; P. falciparum luciferase reporter growth, 96 h; further: potency means the concentration at half of the fitted maximal effect
#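 P. falciparum expressing integrated firefly luciferase, in erythrocytes at 2% hematocrit, 0.05% parasitemia, incubated with compounds 96 h at 37 C, 5% CO2. Growth inhibition read as loss of luminescence; two-generation exposure targets delayed-death apicoplast inhibitors.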
# Numbers without * were called inactive; u = inconclusive; x = no result given; ! = not confirmed by another sample. Unless noted, the call rests on the fitted dose curve; in most records, active means well fitted inhibition curve with a large enough effect; inconclusive means small, poorly fitted or top-dose-only effect, or another doubt; inactive means no such curve, though single readings can be large or run the other way. On the % scale 0 is the no-effect control and ±100 the full control effect.
SMILES,HCMV antiviral,HCV inh,Pf growth 48h,Pf growth 96h
CCCCCCNc1ncnc2c1sc1nc(N3CCOCC3)c3c(c12)CCCC3,-5,x,x,x
CCc1ccccc1NC(=O)Cn1c(=O)n(Cc2ccc(OC)cc2)c(=O)c2oc3ccccc3c21,-4,x,x,x
O=c1[nH]c(=O)n(Cc2ccccc2)c2nc(-c3ccc(Oc4ccc(F)cc4)c([N+](=O)[O-])c3)n(CCO)c12,-64*,u,13µM*,u
Clc1ccc(-c2c[n+](Cc3cccc(Cl)c3)c3n2CCC3)cc1,-94*,-5%,1.9µM*,0.26µM*
Cc1ccc(C(=O)Nc2cccc(-c3cn4ccccc4n3)c2)cc1,42,-19%,46%,13µM*
O=C(Nc1ccc(F)cc1)c1ccccc1Oc1ccc(C(F)(F)F)cc1[N+](=O)[O-],-37,11%,10µM*,-99%
Cc1ccc(OCCC(=O)OCC(=O)Nc2ccc(C)c(S(=O)(=O)N3CCOCC3)c2)cc1,-17,-3%,x,x
CC1CCCN(S(=O)(=O)c2cc3c4c(c2)CC(=O)N4CCC3)C1 (stereo unspecified),-6,x,x,x
CCC(C(=O)Nc1cc(OC)cc(OC)c1)n1nc(-c2ccc(C)c(C)c2)ccc1=O (stereo unspecified),10,x,x,x
CN1CCN(c2ccc(NC(=O)c3cccc(OCc4ccccc4)c3)cc2)CC1,92,25µM*,10µM*,x
Cc1onc(-c2ccccc2Cl)c1C(=O)N1CCc2ccccc2C1,2,-20%,u,u
CCN(c1ccccc1)S(=O)(=O)c1ccc(NC(=O)c2cc(=O)c3c(C)cc(C)cc3o2)cc1,7,x,x,x
CCOc1ccc(OC(=O)c2c(-c3ccccc3Cl)noc2C)cc1,-24,x,x,x
COc1ccccc1N(Cc1ccccc1)S(=O)(=O)c1cccc(C(=O)Nc2cc(C)ccn2)c1,-90*,u,u,u
Cc1cc(C)cc(NC(=O)CSCc2cc(=O)c3cc(Cl)ccc3[nH]2)c1,3,x,x,x
CCN(CC)S(=O)(=O)c1ccc(/C=C/C(=O)Nc2ccc(F)c(F)c2F)cc1,-64*,1.4µM*,9.3µM*,u
CSCC[C@H](NC(=O)OC(C)(C)C)c1nnc(SCC(=O)Nc2c(C)cccc2C)o1,u,3%,x,u
O=C(C1CCN(S(=O)(=O)c2ccccc2F)CC1)N1CCc2ccccc21,-68*,14%,-23%,u
CN=C(NC1CCCCC1)c1ccc(Cl)cc1,-60*,24%,11%,18%
C=CCc1ccccc1OCC(O)Cn1ccnc1C (stereo unspecified),-36,u,-6%,1.5µM*
O=[N+]([O-])c1cccc(-c2noc3ccccc23)c1,2,x,x,x
CC1CN(S(=O)(=O)c2cccc(C(=O)OCc3cc(=O)oc4cc(O)ccc34)c2)CC(C)O1 (stereo unspecified),28,10µM*!,u,-17%
Cc1cc(C)cc(N(C(=O)c2csnn2)C(C(=O)NC2CCCCC2)c2ccncc2)c1 (stereo unspecified),-35,6%,-10%,u
Cc1cccc(N2CCN(C(=O)c3ccc4c(c3)N(Cc3cccc(Cl)c3)C(=O)c3ccccc3S4(=O)=O)CC2)c1C,-35,x,x,x
O=C1CN(C(=O)CSc2nnc(Nc3ccccc3)s2)c2ccccc2N1,-25,0%,-18%,u
SMILES,HCMV antiviral,HCV inh,Pf growth 48h,Pf growth 96h
COC(=O)C[C@H]1CC[C@@H](NC(=O)Nc2cccc(OC)c2)[C@@H](CO)O1,4,x,x,x
Cc1nn(-c2ccccc2)c(Cl)c1C(=O)N1CCN(C)CC1,-34,10%,6%,12%
CCN(CC)S(=O)(=O)c1ccc2c(c1)c(C(=O)O)cn2C,5,10%,8%,6.6µM*
COC(=O)C1=C(c2ccc(F)cc2OCc2ccccc2)C[C@@H]2CC[C@H]1N2C(=O)NCc1ccc(N(C)C)cc1,13,u,12µM*,u
CCN(Cc1ccccc1OC)CC1CCCN(CCc2cccc(OC)c2)C1 (stereo unspecified),42,u,u,4%
COc1ccc(-c2ccc(C)cc2)cc1[C@H]1[C@H]2C=CC[C@@H](C)[C@@H]2C(=O)N1Cc1ccccc1,-12,-1%,u,u
CC(=O)OCc1cnc(C)c2oc(=O)c(C(=O)Nc3cccc(F)c3)cc12,3,x,x,x
Cc1nnc2sc(-c3ccc(NC(=O)CSc4ccc(Cl)cc4)cc3)nn12,55,-1%,5.2µM*,u
C=CCc1c(C)nc2nc(SCC(=O)Nc3ccc(C)c(C)c3)nn2c1C,-100*,x,x,x
COc1ccc(-c2cc3nc(-c4ccc(C)cc4)cc(C(F)(F)F)n3n2)cc1,5,x,x,x

# High-throughput results as filed in PubChem.
